In PubChem BioAssay (NCATS):
Results filed as inconclusive are left out. Unless noted, calls follow the shape of the dose curve; as a rule, active = well fitted curve in either direction with a large enough effect (not every such curve was filed as active); inconclusive = small, poorly fitted or top-dose-only effect, or another doubt; inactive = flat fitted curve, though single readings scatter.

Columns and labels:
[1] = AP1 Signaling Pathway (AID 357); conditions: ME-180 AP-1-bla reporter, EGF-induced, beta-lactamase ratio, 5 h; at 17.2 µM (top of the series) unless noted;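 also: ME-180 reporter cells stimulated with EGF at its EC50 level; % is scaled to controls: 0 for no effect and ±100 for the full control effect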
In short: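 First, ME-180 AP-1-bla cells were cultured overnight at 37 °C in low-serum Opti-MEM. Next, titrated compounds with EC50 EGF were incubated 5 hours. Finally, CCF4 was added for 2.5 hours and the 460/530 nm ratio recorded.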

[2] = NFAT Signaling Pathway (AID 444); conditions: Jurkat NFAT-bla M1, carbachol, beta-lactamase ratio, 5 h; at 17.2 µM (top of the series) unless noted;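 also: carbachol stimulus at about its EC50 of 1 µM final; % is scaled to controls: 0 for no effect and ±100 for the full control effect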
In short: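 Jurkat cells with NFAT-driven β-lactamase reporter and co-expressed M1 receptor, stimulated with carbachol (final 1 uM, ~EC50), compound titration, 5 h at 37 °C. CCF4 loaded 1 h at RT; 460/530 nm ratio gave %activity and AC50.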

[3] = Stat Signaling Pathway (AID 446); conditions: ME-180 (cervical carcinoma) SIE beta-lactamase reporter, IL-6 stimulated, 5 h; at 17.2 µM (top of the series) unless noted;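 also: ME-180 cervical cancer cells given 40 pM IL-6 alongside compound; SIE-controlled beta-lactamase reporter measured as 460/530 nm FRET emission ratio; % is scaled to controls: 0 for no effect and ±100 for the full control effect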
In short: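 Compound effects on IL-6-induced STAT reporter activity were measured in ME-180 cells. After overnight culture, cells were co-treated with 40 pM IL-6 for 5 hrs before beta-lactamase substrate loading at room temperature.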

[4] = molecular target: Glucocorticoid receptor (Homo sapiens) (UniProt P04150); assay: GR-GFP Redistribution (AID 450;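 active = compounds whose dose series gives a full or clear partial fitted curve of increased nuclear translocation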; also: potency is read from the fitted curve at half-maximal effect)
Glucocorticoid receptor (Homo sapiens), sequence (P04150 whole entry, looked up): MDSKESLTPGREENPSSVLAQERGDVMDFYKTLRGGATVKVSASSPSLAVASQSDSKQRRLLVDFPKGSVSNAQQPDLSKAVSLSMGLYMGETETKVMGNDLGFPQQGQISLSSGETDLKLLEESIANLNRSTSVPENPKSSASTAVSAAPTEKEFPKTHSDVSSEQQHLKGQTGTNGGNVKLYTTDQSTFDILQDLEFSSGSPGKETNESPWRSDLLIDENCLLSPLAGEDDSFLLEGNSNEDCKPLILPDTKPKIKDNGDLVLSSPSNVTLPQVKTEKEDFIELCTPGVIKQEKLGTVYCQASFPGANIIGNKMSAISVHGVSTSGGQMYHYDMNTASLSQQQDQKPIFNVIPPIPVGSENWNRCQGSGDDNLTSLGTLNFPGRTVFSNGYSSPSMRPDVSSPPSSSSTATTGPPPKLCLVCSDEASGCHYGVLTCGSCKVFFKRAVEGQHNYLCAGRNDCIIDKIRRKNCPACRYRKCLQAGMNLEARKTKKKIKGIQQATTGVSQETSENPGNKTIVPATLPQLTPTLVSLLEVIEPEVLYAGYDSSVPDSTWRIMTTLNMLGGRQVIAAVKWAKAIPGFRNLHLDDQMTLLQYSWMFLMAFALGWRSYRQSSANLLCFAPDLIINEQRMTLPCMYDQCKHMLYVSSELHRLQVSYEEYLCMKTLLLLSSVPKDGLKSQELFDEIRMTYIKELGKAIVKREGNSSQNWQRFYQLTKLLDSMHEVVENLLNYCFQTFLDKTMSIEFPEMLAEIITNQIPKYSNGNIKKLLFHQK

Cc1cc(C)nc(NC2=NCC(=O)N2c2cccc(Cl)c2)n1
inactive: activity change, negative = inhibition [1] 3.62% | activity change, negative = inhibition [2] -0.714% | activity, negative = inhibition [3] 0.214% | Potency [4] > 20.6 µM

CCn1c(SC(C)C(=O)O)nc2sc3c(c2c1=O)CCC3 (stereo not given)
inactive: activity change, negative = inhibition [1] 2.76% | activity change, negative = inhibition [2] 17.5% | activity, negative = inhibition [3] -5.33% | Potency [4] > 20.6 µM

CCN(CC)CCN1C(=O)C(O)=C(C(=O)c2cccs2)C1c1ccccn1 (stereo not given)
inactive: activity change, negative = inhibition [1] -0.981% | activity change, negative = inhibition [2] 9.2% | activity, negative = inhibition [3] -0.0775% | Potency [4] > 20.6 µM

COc1cccc(-c2nnc3sc(-c4ccc(Cl)cc4)nn23)c1
inactive: activity change, negative = inhibition [1] 5.29% | activity change, negative = inhibition [2] -1.08% | activity, negative = inhibition [3] 11.1% | Potency [4] > 20.6 µM

COc1ccc(OC)c2c1CCC2=O
inactive: activity change, negative = inhibition [1] -7.3% | activity change, negative = inhibition [2] -3.76% | activity, negative = inhibition [3] 6.79% | Potency [4] > 20.6 µM

C[C@]12CC[C@@H]3c4ccc(O[C@@H]5O[C@H](C(=O)O)[C@@H](O)[C@H](O)[C@H]5O)cc4CC[C@H]3[C@@H]1C[C@@H](O)[C@@H]2O
inactive: activity change, negative = inhibition [1] 4.45% | activity change, negative = inhibition [2] -30% | activity, negative = inhibition [3] 11.5% | Potency [4] > 20.6 µM

CCOCCn1c(SCc2c(F)cccc2Cl)nc2c1c(=O)[nH]c(=O)n2C
inactive: activity change, negative = inhibition [1] -8.65% | activity change, negative = inhibition [2] -17.4% | activity, negative = inhibition [3] -2.5% | Potency [4] > 20.6 µM

Cc1nc(Nc2ncc3c(n2)CCCC3=O)nc2ccccc12
inactive: activity change, negative = inhibition [1] 16.8% | activity change, negative = inhibition [2] 19.8% | activity, negative = inhibition [3] 0.527% | Potency [4] > 20.6 µM

CSc1nc(NC(C)=O)nc(C)c1Cl
inactive: activity change, negative = inhibition [1] 11.1% | activity change, negative = inhibition [2] -9.42% | activity, negative = inhibition [3] 3.48% | Potency [4] > 20.6 µM

CC1(C)Cc2c(C#N)c(N3CCOCC3)nc(Cc3ccccc3)c2CO1
inactive: activity change, negative = inhibition [1] -20.2% | activity change, negative = inhibition [2] -28.9% | activity, negative = inhibition [3] -7.6% | Potency [4] > 20.6 µM

COc1cc(=O)[nH]c(=O)n1CC(=O)c1ccccc1
inactive: activity change, negative = inhibition [1] 1.4% | activity change, negative = inhibition [2] 3.25% | activity, negative = inhibition [3] 5.97% | Potency [4] > 20.6 µM

Cn1c(=O)c2c(nc(Br)n2CCSc2nc3ccccc3o2)n(C)c1=O
inactive: activity change, negative = inhibition [1] 5.24% | activity change, negative = inhibition [2] 1.98% | activity, negative = inhibition [3] 10.5% | Potency [4] > 20.6 µM

COCCN(Cc1ccccc1)P(=O)(O)c1ccccc1OCC(=O)O
inactive: activity change, negative = inhibition [1] -2.92% | activity change, negative = inhibition [2] -4.16% | activity, negative = inhibition [3] 2.47% | Potency [4] > 20.6 µM

Cn1c(SCC(=O)NCc2ccccc2)nc2ccccc21
inactive: activity change, negative = inhibition [1] -0.959% | activity change, negative = inhibition [2] 1.73% | activity, negative = inhibition [3] 4.04% | Potency [4] > 20.6 µM

CC1(C)Cc2c(c(-c3ccccc3Cl)[nH]c(=O)c2C#N)CO1
inactive: activity change, negative = inhibition [1] 13% | activity change, negative = inhibition [2] -5.06% | activity, negative = inhibition [3] 2.62% | Potency [4] > 20.6 µM

O=C(O)C1CSC(CCc2ccccc2)N1 (stereo not given)
inactive: activity change, negative = inhibition [1] 19.9% | activity change, negative = inhibition [2] -1.74% | activity, negative = inhibition [3] 27% | Potency [4] > 20.6 µM

CCOC(=O)c1cc2cc(OC)ccc2[nH]1
inactive: activity change, negative = inhibition [1] -4.55% | activity change, negative = inhibition [2] -5% | activity, negative = inhibition [3] -4.94% | Potency [4] > 20.6 µM

O=C1CC(c2ccco2)CC(O)=C1C=NCCN1CCN(C2CC(=O)N(c3ccccc3)C2=O)CC1 (stereo not given)
inactive: activity change, negative = inhibition [1] -3.13% | activity change, negative = inhibition [2] -22.1% | activity, negative = inhibition [3] -0.0328% | Potency [4] > 20.6 µM

CCN(CC)C(=O)CSC1=C(C#N)C(c2ccco2)C(C(=O)OCCOC)=C(C)N1 (stereo not given)
inactive: activity change, negative = inhibition [1] -10.6% | activity change, negative = inhibition [2] -0.498% | activity, negative = inhibition [3] 2.75% | Potency [4] > 20.6 µM

CC1(C)C/C(=C(/C#N)C(N)=O)CCO1
inactive: activity change, negative = inhibition [1] -0.694% | activity change, negative = inhibition [2] 2.44% | activity, negative = inhibition [3] 4.37% | Potency [4] > 20.6 µM
